Screening results deposited in PubChem by several laboratories.
MEKK2mut PB1 HTS – MEK5 binding signal on mutant MEKK2 PB1, primary screen, biochemical, multiplex bead flow cytometry, Alexa488-MEK5; Alexa488-MEK5 binding to MEKK2 mutant; percent response, % at 10 µM; 0.35% of 290,000 active; in the data active = percent response above about 24%, passing the limit was not always enough
MEKK3 PB1 HTS – modulators of MEKK3-MEK5 PB1 binding, primary screen, biochemical, wildtype MEKK3, multiplex bead flow cytometry, Alexa488-MEK5; bead-based flow cytometry, Alexa488-MEK5 binding to MEKK3; actives lie on both sides; 0 = blocked by unlabeled MEK5, 100 = vehicle; binding response (% of control), % at 10 µM; 1.4% of 290,000 active;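 active = binding response more than 3 SD above or below the average of its plate-row segment, actives on both sides; inconclusive = wells at one plate position flagged as instrument error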;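 also: Alexa488 bead fluorescence after subtracting the streptavidin-only scavenger bead signal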
Target sequence (Q99759 whole entry, looked up): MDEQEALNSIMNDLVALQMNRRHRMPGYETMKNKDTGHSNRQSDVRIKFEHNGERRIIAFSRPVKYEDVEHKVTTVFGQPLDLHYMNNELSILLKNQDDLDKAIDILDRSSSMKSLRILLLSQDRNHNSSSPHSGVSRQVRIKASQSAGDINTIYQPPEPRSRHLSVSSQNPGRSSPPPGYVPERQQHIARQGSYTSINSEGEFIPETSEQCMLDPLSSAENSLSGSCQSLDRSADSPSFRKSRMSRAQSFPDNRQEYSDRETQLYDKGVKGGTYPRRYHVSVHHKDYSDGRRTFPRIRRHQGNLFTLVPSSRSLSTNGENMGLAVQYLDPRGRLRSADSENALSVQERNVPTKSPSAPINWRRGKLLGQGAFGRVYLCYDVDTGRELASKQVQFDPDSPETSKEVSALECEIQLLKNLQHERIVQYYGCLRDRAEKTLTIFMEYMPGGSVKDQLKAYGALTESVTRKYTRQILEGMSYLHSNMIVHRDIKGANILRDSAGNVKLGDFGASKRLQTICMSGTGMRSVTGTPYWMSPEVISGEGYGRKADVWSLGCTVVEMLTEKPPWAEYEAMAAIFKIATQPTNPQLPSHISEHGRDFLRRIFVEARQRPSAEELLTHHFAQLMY
dFosB act-1 – activators of delta FosB homodimer, primary screen, biochemical, fluorescence polarization, TAMRA-CDK5 oligo, single point. Protein FosB (Mus musculus), P13346. purified delta FosB; percent of positive-control signal above neutral wells. activation, % at 25 µM. 0.99% of 340,000 active. AID 493131, 2011;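 active = mean activation above about 17%, with every replicate also reaching it, limit read from the data, passing the limit was not always enough; inconclusive = only one of the two conditions met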
MEKK2wt PB1 HTS – modulators of MEK5 binding to wildtype MEKK2, primary screen, biochemical, multiplex bead flow cytometry, Alexa488-MEK5; Mitogen-activated protein kinase kinase kinase 2 (Homo sapiens), Q9Y2U5; binding response (% of control), % at 10 µM; Alexa488-MEK5 binding to MEKK2 WT; actives lie on both sides; 1.1% of 290,000 active; in the data active = binding response below about 67% or above about 130%; inconclusive = no clear call, values can overlap the other calls; inactive = in between
FID counter – compounds displacing fluorescent DNA intercalator, primary screen, artefact control for HCV NS3 helicase inhibitor project, biochemical, FID fluorescence; DNA fluorescent intercalator displacement; inhibition, % at 7.9 µM; 0.17% of 290,000 active; AID 1845, 2009; in the data active = inhibition above about 37%;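 also: 0% = vehicle and 100% = reference compound; higher means more ethidium bromide displaced from hairpin DNA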
dFosB act-2 – activators of mouse delta FosB DNA binding, confirmation, biochemical, fluorescence polarization, TAMRA-CDK5 oligo, cherry-picked samples; shares compounds with dFosB act-1; purified delta FosB; normalised: neutral wells 0, positive control 100; activation, % at 24.9 µM; 2,400 tested, under 10 active; AID 588690, 2011;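 active = highest replicate activation at or above 34% and every replicate reaching that threshold; inconclusive = meets only one of the two criteria; inactive = meets neither criterion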;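 also: higher polarization means more probe DNA bound by delta FosB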
* = called active by the depositor. Sampled rows, rich in hits. Any-hit rate of the full collection: about 2.9%.

COc1ccc(CCNC(=O)c2nnn(CC(=O)Nc3c(C)cc(C)cc3C)c2N)cc1OC was read as MEKK2mut PB1 HTS 5, MEKK3 PB1 HTS 101, dFosB act-1 80*, MEKK2wt PB1 HTS 105, FID counter -34 and dFosB act-2 3.
For O=C(/C=C/c1ccc2c(c1)OCO2)Nc1ccc(Cl)cn1 the results were MEKK2mut PB1 HTS -1, MEKK3 PB1 HTS 103, dFosB act-1 103*, MEKK2wt PB1 HTS 96, FID counter -4 and dFosB act-2 -1.
Cc1[nH]nc2nc(SCC(=O)NCCC3=CCCCC3)n(-c3ccc(Br)cc3)c(=N)c12 was read as MEKK2mut PB1 HTS 0, MEKK3 PB1 HTS 99, dFosB act-1 66*, MEKK2wt PB1 HTS 97, FID counter -28 and dFosB act-2 8.
For NC(=O)CC(NC(=O)c1ccccc1)c1ccc(NCCOc2ccccc2)c([N+](=O)[O-])c1 (configuration not stated) the results were MEKK2mut PB1 HTS 5, MEKK3 PB1 HTS 92, dFosB act-1 26*, MEKK2wt PB1 HTS 104 and dFosB act-2 2.
For CCc1nnc(NC(=O)CSc2nc(C)cc(C)c2C#N)s1 the results were MEKK2mut PB1 HTS 3, MEKK3 PB1 HTS 103, dFosB act-1 -2, MEKK2wt PB1 HTS 103 and FID counter -8.
`O=C(N/N=C/c1cc2c(cc1Br)OCO2)c1c[nH]c2ccccc12` gave MEKK2mut PB1 HTS 2, MEKK3 PB1 HTS 102, dFosB act-1 29*, MEKK2wt PB1 HTS 98, FID counter -13 and dFosB act-2 2.
`COC(=O)C1=C(C(=O)OC)[C@@H]2N(C)c3ccccc3[C@@]23C[C@@H](C(=O)OC)N=C3N1` gave MEKK2mut PB1 HTS 2, MEKK3 PB1 HTS 95, dFosB act-1 3 and MEKK2wt PB1 HTS 93.
`CSc1ccc(S(=O)(=O)NCC(=O)OCCOc2ccccc2)cc1[N+](=O)[O-]` gave dFosB act-1 28* and dFosB act-2 0.
For NS(=O)(=O)c1ccc(NC(=O)COC(=O)C2(c3ccccc3F)CCCC2)cc1 the results were MEKK2mut PB1 HTS 4, MEKK3 PB1 HTS 107, dFosB act-1 -9, MEKK2wt PB1 HTS 105 and FID counter -3.
Screening COCCN(C(=S)Nc1cccc(OC)c1)C1CCN(C(C)=O)CC1 returned MEKK2mut PB1 HTS 1, MEKK3 PB1 HTS 105, dFosB act-1 -4, MEKK2wt PB1 HTS 105 and FID counter -1.
For Cc1cccc2c1-c1sc(C(=O)Nc3cccnc3)cc1CO2 the results were MEKK2mut PB1 HTS -1, MEKK3 PB1 HTS 99, dFosB act-1 32*, MEKK2wt PB1 HTS 94, FID counter -16 and dFosB act-2 2.
Screening CN1CCc2c(sc3nc(SCC(N)=O)n(-c4ccc(Cl)cc4)c(=O)c23)C1 returned MEKK2mut PB1 HTS 2, MEKK3 PB1 HTS 94, dFosB act-1 -2, MEKK2wt PB1 HTS 98 and FID counter -3.
For O=C(Nc1ccc(O)cc1)/C(=C\c1ccncc1)NC(=O)c1ccccc1 the results were MEKK2mut PB1 HTS -5, MEKK3 PB1 HTS 100, dFosB act-1 1, MEKK2wt PB1 HTS 94 and FID counter 2.
`CCOc1cc(/C=N\Nc2nc(Nc3ccccc3)nc(N3CCOCC3)n2)ccc1OC(=O)c1ccco1` gave MEKK2mut PB1 HTS 12, MEKK3 PB1 HTS 100, dFosB act-1 48*, MEKK2wt PB1 HTS 111, FID counter -4 and dFosB act-2 -2.
COC(=O)C(C)Sc1nc2c(c(=O)n(C)c(=O)n2C)n1CCC(C)C (configuration not stated) was read as MEKK2mut PB1 HTS -5, MEKK3 PB1 HTS 99, dFosB act-1 -9, MEKK2wt PB1 HTS 97 and FID counter -34.
For COc1ccc(S(=O)(=O)N(C)C)cc1NC(=O)C1CCN(c2ncnc3sc(C)c(C)c23)CC1 the results were dFosB act-1 47* and dFosB act-2 0.
O=C(/C=C/c1c(F)cccc1Cl)Nc1ncccn1 was read as MEKK2mut PB1 HTS -1, MEKK3 PB1 HTS 98, dFosB act-1 -18, MEKK2wt PB1 HTS 97 and FID counter -2.
For CCC(C)NC(=O)Cn1c(=O)n(-c2ccc(OC)cc2)c(=O)c2ccc(C(=O)NCc3ccc(C)cc3)cc21 (configuration not stated) the results were MEKK2mut PB1 HTS -7, MEKK3 PB1 HTS 94, dFosB act-1 33*, MEKK2wt PB1 HTS 89, FID counter 3 and dFosB act-2 5.
Screening CCCn1nc(C(=O)Nc2cc(S(=O)(=O)Nc3ccc(OC)cc3)ccc2O)c2ccccc2c1=O returned dFosB act-1 21* and dFosB act-2 2.
Screening Cc1cc(=O)n2c(C(=O)Nc3ccc(C)c(C)c3)c(C(=O)Nc3ccccc3)sc2n1 returned MEKK2mut PB1 HTS -5, MEKK3 PB1 HTS 99, dFosB act-1 34*, MEKK2wt PB1 HTS 94, FID counter -9 and dFosB act-2 1.
`Cc1c(C(=O)OCC(=O)N2CC(=O)Nc3ccccc32)oc2ccc(Br)cc12` gave dFosB act-1 70*, FID counter -1 and dFosB act-2 0.
`CCOC(=O)c1c(C)[nH]c(O)c1C=Nc1ccc(Cl)cc1` gave MEKK2mut PB1 HTS 3, MEKK3 PB1 HTS 110, dFosB act-1 -13, MEKK2wt PB1 HTS 117 and FID counter -1.
For CCOc1ccc(NC(=S)N2CCc3cc(OC)c(OC)cc3C2COc2ccc3c(C)cc(=O)oc3c2)cc1 (configuration not stated) the results were MEKK2mut PB1 HTS 0, MEKK3 PB1 HTS 97, dFosB act-1 50*, MEKK2wt PB1 HTS 100, FID counter 10 and dFosB act-2 3.
For CCc1ccc(C(=O)CN2C(=O)NC3(CCc4ccccc43)C2=O)cc1 (configuration not stated) the results were dFosB act-1 -11.
